Reference: PubChem BioAssay AID743343 (Broad Institute, 2014)
Measured potencies and affinities stand elsewhere. The source made the active and inactive calls. The rule behind the calls is not given here.

These compounds were tested on Drosophila melanogaster bursicon receptor LGR2 (rickets) (assay: LGR2 antagonists, dose response, cell-based, HEK293, CRE-luciferase reporter, cherry pick, set 2 (AID 743343)). Settings: bursicon-induced cAMP antagonist; series mostly up to 35 µM.

| SMILES | outcome |
| --- | --- |
| O=C(O)c1nn(Cc2ccc(Cl)cc2Cl)c2ccccc12 | inactive |
| Cc1ccc2c(c1)C1CN(C)CCC1N2C(=O)c1cn(-c2ccccc2)nc1-c1ccccc1 (stereo not drawn) | inactive |
| O=c1c2ccccc2nc(/C=C/c2ccc([N+](=O)[O-])o2)n1-c1ccc(O)cc1 | inactive |
